# PubChem BioAssay AID1159572 (Broad Institute, 2015)
# Measured potencies and affinities stand elsewhere. The source made the active and inactive calls.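 How the source made its calls: active means compounds whose fitted half-maximal growth inhibition concentration is at most twice their top tested dose; inconclusive means flat fit with 30 to 70% inhibition, or poor fit; inactive means the rest.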
# Test: Dd2 parasite growth inhibition in erythrocytes – SYBR Green, dry powder samples, set 4, dose response (AID 1159572)
smiles,measurement,value
COc1ccc2c3c([nH]c2c1)[C@H](CO)N(C(C)=O)CC31CCN(C(=O)Nc2c(C)noc2C)CC1,outcome,inactive
